Bioassay records deposited in PubChem BioAssay by National Center for Advancing Translational Sciences (NCATS).
The entries come from a sample that favours hits as a whole.
IL-1B inflam inh: inflammasome signaling inhibition, IL-1 beta readout | 4.7% of 360,000 active | THP-1 LPS/ATP IL-1B secretion, AlphaLISA, 16 h; active compounds read low | activity change, % at 57.5 µM; in the data active means activity change below about -50%; inconclusive means mostly about -30% to -49%
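THP-1 cells pretreated 1 hr with compounds (up to 57.5 uM final), then stimulated with LPS (250 ng/mL final) plus ATP (1.25 mM final); secreted IL-1B measured by AlphaLISA after 16 hr, decreased signal indicating inhibition.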
TDP1 cell CPT: DT40-hTDP1 cell growth loss with CPT. chicken DT40 Tdp1-/-;hTDP1 cells + 20 nM CPT, ATP luminescence, 48 h. Potency, µM (series often up to 46.2 µM), hits mostly inhibitors. 12% of 420,000 active. AID 686979; further: nearly all actives have a fitted effect of over 55% in size
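Chicken DT40 Tdp1-/- cells stably complemented with human TDP1 were seeded at 400 cells/well in medium containing 20 nM camptothecin, exposed to pin-transferred compounds, and grown at 37 °C for at least 48 hr. Viability was read as ATP luminescence.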
12-LOX inh: inhibitors of human 12S-lipoxygenase ALOX12 | P18054 | purified 12hLO, xylenol orange hydroperoxide absorbance | Potency, µM (top dose mostly 108 µM), hits mostly inhibitors | 1.1% of 580,000 active | AID 1671190
Target sequence (P18054 whole entry, looked up): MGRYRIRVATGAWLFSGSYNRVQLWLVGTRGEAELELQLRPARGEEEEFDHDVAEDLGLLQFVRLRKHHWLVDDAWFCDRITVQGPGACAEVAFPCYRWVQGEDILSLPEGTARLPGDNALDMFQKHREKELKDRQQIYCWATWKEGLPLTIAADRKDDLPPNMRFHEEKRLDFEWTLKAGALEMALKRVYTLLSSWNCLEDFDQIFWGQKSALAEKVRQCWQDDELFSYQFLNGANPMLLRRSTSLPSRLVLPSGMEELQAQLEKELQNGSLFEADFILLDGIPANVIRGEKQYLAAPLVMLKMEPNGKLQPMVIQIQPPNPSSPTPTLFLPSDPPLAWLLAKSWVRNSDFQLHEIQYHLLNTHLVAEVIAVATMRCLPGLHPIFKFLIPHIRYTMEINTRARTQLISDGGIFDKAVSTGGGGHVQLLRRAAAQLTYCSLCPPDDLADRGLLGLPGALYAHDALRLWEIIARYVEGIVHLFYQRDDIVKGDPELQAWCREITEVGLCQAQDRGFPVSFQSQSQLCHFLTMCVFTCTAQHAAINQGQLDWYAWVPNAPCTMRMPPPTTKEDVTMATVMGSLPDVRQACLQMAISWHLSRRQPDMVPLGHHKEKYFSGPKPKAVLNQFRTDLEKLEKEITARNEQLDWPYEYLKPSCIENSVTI
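Hydroperoxide product was detected by ferrous iron/xylenol orange as the 573 to 405 nm absorbance ratio. Arachidonic acid at 40 uM (final) was turned over for 30 min at room temperature by 150 nM human 12hLO, pH 7.0 Hepes buffer, after 15 min compound preincubation.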
HT1080NT lethal: kills 2HG-producing HT-1080-NT fibrosarcoma cells. HT-1080-NT fibrosarcoma viability, CellTiter-Glo ATP luminescence, 48 h. Potency, µM (highest dose often 46.1 µM), actives largely listed as cytotoxic. 1.6% of 360,000 active;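 further: NT is the 2HG producing partner of a matched IDH1 knockdown line; nearly all actives have a fitted effect of over 55% in size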
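Luminescent CellTiter-Glo readout after 48 hours of compound exposure at 37 degrees C defined viability of HT-1080-NT cells. Activity was normalized to DMSO wells and cell-free media wells; concentration-response curves were fitted and assigned curve classes.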
HT1080 IDH1KD tx: HT-1080 IDH1 knockdown cell toxicity (counter line) | AID 686971 | HT-1080 IDH1 knockdown viability, ATP luminescence, 48 h | 2% of 360,000 active | Potency, µM (series often up to 46.1 µM), actives largely listed as cytotoxic
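Using the IDH1-knockdown HT-1080 line run in the same batch and compound series as the NT line, viability after 48 h at 37 °C was determined by CellTiter-Glo luminescence and expressed as % activity.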
TDP1 cell noCPT: qHTS for Inhibitors of human tyrosyl-DNA phosphodiesterase 1 (TDP1): qHTS in cells in absence of CPT; AID 686978, 2013; 15% of 420,000 active; Potency, µM (highest dose often 46.2 µM), hits mostly inhibitors; DT40 Tdp1-/- hTDP1 cells, no CPT, ATP luminescence, 48 h; further: nearly all actives have a fitted effect of over 55% in size
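Readout: luminescence from CellTiter-Glo after 30 min in the dark at RT. Cells: DT40 Tdp1-/- with stable hTDP1, 400/well. Exposure: compounds alone, ≥48 hr, 37 °C.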
Hits are given with their value; . = inactive; ? = inconclusive; / = no result shown; [ ] = dose if it differs, or a comment. Unless noted, the call rests on the fitted dose curve; in most records, active means well fitted curve in the direction sought with a large enough effect; inconclusive means small, poorly fitted or top-dose-only effect, or another doubt; inactive means no such curve, though single readings can be large; an effect the other way counts as inactive or inconclusive.

SMILES	IL-1B inflam inh	TDP1 cell CPT	12-LOX inh	HT1080NT lethal	HT1080 IDH1KD tx	TDP1 cell noCPT
Cc1nc2cccnc2n1-c1cc(C(=O)Nc2ccc(F)cc2Cl)ccc1Cl	/	/	.	/	/	/
COc1cc(-c2cc(NC=O)c3ncc(-c4ccc(C(C)=O)cc4)n3c2)cc(OC)c1OC	-59	10µM	.	?	?	7.3µM
O=C1c2ccc(Cl)cc2S(=O)(=O)c2cccc(C(=O)N3CCN(c4ccc(Cl)cn4)CC3)c21	-93	13µM	?	?	?	16µM
Cc1ccc(Sc2ccc(NC(=O)CCl)cc2)c(C)c1	-67	15µM	?	.	.	18µM
COC(=O)C1=C(C)N(Cc2ccc(C)cc2)C(=O)/C1=C\c1ccc(O)c(OC)c1	-60	.	28µM	?	?	.
COc1ccc(Cl)cc1NC(=O)CN1C(=O)NC2(CCOCC2)C1=O	/	/	.	/	/	/
Cc1ccc(/C(N)=N/OC(=O)c2cccs2)cc1	.	23.1µM	.	.	.	20.6µM
CC1C(=O)Nc2ccc(S(=O)(=O)NCCc3ccc(Cl)cc3)cc2NC1=O (configuration not stated)	.	?	.	.	.	?
C/C(=N/NC(=O)Cc1cccs1)c1ccco1	.	?	.	.	.	23.1µM
COc1ccc(NC(=O)C2Cc3c(-c4cccc(F)c4)ccnc3O2)cc1OC (configuration not stated)	.	7.31µM	.	?	?	4.61µM
COc1ccc(/C=C(\C#N)C(=O)NC2CC2)cc1	/	/	.	/	/	/
COc1ccc(NC(=O)CSc2nnc(COc3ccc(C)cc3)n2Cc2ccco2)c(OC)c1	/	/	.	/	/	/
OCc1nc2ccccc2[nH]1	/	.	.	/	/	.
Cc1ccc2nc(-c3ccc(NC(=O)C(C)C)cc3)oc2c1	/	/	.	/	/	/
Cc1cnc(CNc2ccnc(-c3ccoc3)n2)cn1	/	.	?	/	/	.
C=CCNc1cc(C(F)(F)F)nc(-c2ccccn2)n1	.	18µM	.	.	.	?
COc1ccc(CCNC(=O)CSCc2nc(-c3cccc(C)c3)oc2C)cc1OC	/	21µM	.	/	/	?
Cc1cccc(N2CCN(C(=O)c3cc4c(=O)oc5ccccc5c4s3)CC2)c1C	/	.	.	/	/	.
CC1Cc2ccccc2N1C(=O)CSc1nnc2n1C(C)(C)Cc1ccccc1-2 (configuration not stated)	.	20.6µM	.	.	.	20.6µM
CC#CCCC(=O)Nc1ccc(C)cc1	/	/	.	/	/	/
N#CCCn1cc(/C=C2\NC(=S)N(c3ccccc3)C2=O)c(-c2ccc(-c3ccccc3)cc2)n1	.	6.5µM	.	.	.	8.2µM
CC(=O)Nc1cccc(-c2ccnc3c2CC(C)(C(=O)NCc2cccc(Cl)c2)O3)c1 (configuration not stated)	.	3.7µM	.	?	?	4.1µM
CCCCNC(=O)c1nc(C2CCN(S(=O)(=O)c3ccc(F)c(F)c3)CC2)oc1-c1ccccc1	.	10.3µM	.	.	.	6.51µM
CC(C)c1noc(-c2cccn3c(CNC(=O)C4CC4)nnc23)n1	/	/	.	/	/	/
CN(C)c1cc(CNC(=O)/C=C/c2cccc(F)c2)ccn1	/	/	.	/	/	/
SMILES	IL-1B inflam inh	TDP1 cell CPT	12-LOX inh	HT1080NT lethal	HT1080 IDH1KD tx	TDP1 cell noCPT
O=C1NCCCCCCN(Cc2ccncc2)[C@@H]2CN(C(=O)Nc3ccccc3F)CC[C@H]12	/	/	.	/	/	/
CCOc1ccc(CNCCc2ccc(S(N)(=O)=O)cc2)cc1	.	?	.	.	.	?
CCOc1cc(N2CCOCC2)c(OCC)cc1NC(=O)c1cc(C)cc(C)c1	.	13µM	.	.	.	12µM
CCOC(=O)c1c(NC(=O)CSc2nc3ccccc3s2)sc(C(C)=O)c1C	.	7.3µM	.	?	.	16µM
CC(C)NCCOc1cccc(Br)c1	.	.	.	.	.	.
CC(Sc1nc2ccc(F)cc2c(=O)[nH]1)C(=O)NC1CCCC1 (configuration not stated)	/	/	.	/	/	/
COc1ccc(NC(=S)NCCCN2CCCC2)cc1Cl	.	.	.	.	.	.
COCCN(Cc1ccc(C)cc1)C(=O)[C@H]1O[C@@H](n2cnc(C(N)=O)n2)[C@H](O)[C@@H]1O	/	/	.	/	/	/
O=C(CNCCc1ccc(Cl)cc1Cl)NCc1ccco1	.	.	.	.	.	.
CC1(C)Cc2c(cnn2-c2ccc(F)cc2)C(NC(=O)c2cc(C3CC3)[nH]n2)C1 (configuration not stated)	/	/	.	/	/	/
COc1cccc(N=C2NC(=O)/C(=C/c3cc([N+](=O)[O-])ccc3O)S2)c1	.	.	?	.	.	.
CCN(CC(=O)Nc1ccc(OC)cc1)C(=O)c1ccc2c(c1)NC(=O)CS2	.	.	8.91µM	.	.	.
CCc1nc2sc(C(C)=O)c(N)c2c2c1CCCC2	.	?	?	.	.	15µM
CC(=O)NCCNC(=O)c1cc2ccc(F)cc2nc1C	/	/	.	/	/	/
COc1ccc(CN(C)CC2CCCN(CCc3ccc(Cl)cc3)C2)cc1OC (configuration not stated)	-86.3	?	.	29.1µM	16.4µM	?
CC1(C(=O)NCc2cccc3ccccc23)CCN1CCc1ccccc1 (configuration not stated)	.	?	.	?	?	18µM
CC1CCC(C(=O)NNC(=O)c2cc(-c3ccco3)[nH]n2)CC1 (configuration not stated)	.	18µM	.	.	.	16µM
O=C1c2ccccc2C(=Nc2ccccc2)C1c1cccc(Br)c1 (configuration not stated)	.	10µM	.	.[9.24 µM]	.	?
CC(=O)Nc1ccc(S(=O)(=O)N2CCN(C(=O)Cc3ccccc3)CC2)cc1	.	12µM	.	.	.	?
Cc1ccc2oc(C(=O)Nc3cccc(Oc4ccccc4)c3)cc(=O)c2c1	/	/	.	/	/	/
O=C(CN1CCN(C(=O)c2nn(Cc3ccccc3)c(=O)c3ccccc23)CC1)N1CCCCCC1	/	/	.	/	/	/
COc1ccc(C/C(C)=N/NC(=S)Nc2ccc(Cl)cc2)cc1	.	14.6µM	.	.	.	11.6µM
CCCNC(=O)c1ccc2c(c1)ncn2-c1ccccc1OC	.	.	.	.	.	?
O=C(Cc1cccs1)NNC(=S)NC(=O)c1ccco1	.	?	.	.	?	29.1µM
CCOC(=O)c1c(-c2ccc(C)cc2)csc1NC(=O)CCSc1nnc2ccccn12	.	23µM	.	.	.	23µM
